Structures can show the parent of a compound that is named as a salt.
system: S. enterica typhimurium tolC KO; assay: growth AUC normalised to DMSO control (median) (fraction of control); higher = less growth inhibition, active = hit call of the paper; details: 20 µM
How it was run: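 Strains were passaged twice overnight without oxygen, then grown in mGAM in 96-well plates with each approved-drug library compound at 20 μM and 1% DMSO, starting at OD578 0.01. OD578 was read hourly for 24 h inside an anaerobic incubator. Curves were truncated at entry into stationary phase, and the trapezoidal-rule area under the curve was normalised to same-plate vehicle wells. The value is the median across three biological replicates.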
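Further: active when median AUC fell below 0.1.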

SMILES | growth AUC normalised to DMSO control
Cn1c(=O)c2c(ncn2CC(O)CO)n(C)c1=O (stereo not given) [Diprophylline] | 0.998 (inactive)
CC(C)(C)NC[C@@H](O)COc1cccc2c1CCCC2=O [(+) Levobunolol hydrochloride] | 0.993 (inactive)
C[C@]12CCC(=O)C=C1CC[C@@H]1[C@@H]2[C@@H](O)C[C@@]2(C)[C@H]1CC[C@]2(O)C(=O)CO [Hydrocortisone] | 0.996 (inactive)
C#Cc1cccc(Nc2ncnc3cc(OCCOC)c(OCCOC)cc23)c1 [Erlotinib] | 0.938 (inactive)
O=C1CCC(N2C(=O)c3ccccc3C2=O)C(=O)N1 (stereo not given) [Thalidomide] | 1 (inactive)
CCOC(=O)C1=C(COCCN)NC(C)=C(C(=O)OC)C1c1ccccc1Cl (stereo not given) [Amlodipine] | 1.01 (inactive)
COc1ccc(CN(CCN(C)C)c2ccccn2)cc1 [Pyrilamine maleate] | 0.987 (inactive)
CN1CCCC(CC2c3ccccc3Sc3ccccc32)C1 (stereo not given) [Metixene hydrochloride] | 0.923 (inactive)
CC(C)/N=c1\cc2n(-c3ccc(Cl)cc3)c3ccccc3nc-2cc1Nc1ccc(Cl)cc1 [Clofazimine] | 1.02 (inactive)
NC(N)=Nc1nc(CSCC/C(N)=N/S(N)(=O)=O)cs1 [Famotidine] | 0.996 (inactive)
O=C1c2ccccc2C(=O)C1c1ccccc1 [Phenindione] | 0.977 (inactive)
CN1CCN2c3ccccc3Cc3ccccc3C2C1 (stereo not given) [Mianserine hydrochloride] | 1 (inactive)
CCN1C(=O)NC(c2ccccc2)C1=O (stereo not given) [Ethotoin] | 1 (inactive)
CC(=O)OCC(=O)[C@@]12OC3(CCCC3)O[C@@H]1C[C@H]1[C@@H]3CCC4=CC(=O)C=C[C@]4(C)[C@@]3(F)[C@@H](O)C[C@@]12C [Amcinonide] | 0.988 (inactive)
CCc1cccc(CC)c1NC(=O)CN(CC(=O)O)CC(=O)O [Etifenin] | 0.993 (inactive)
COc1ccc(C(Cl)=C(c2ccc(OC)cc2)c2ccc(OC)cc2)cc1 [Chlorotrianisene] | 0.993 (inactive)
CC(=O)c1ccc2c(c1)N(CCCN(C)C)c1ccccc1S2 [Acetopromazine maleate salt] | 0.969 (inactive)
CCN1CCCC(OC(=O)C(c2ccccc2)c2ccccc2)C1 (stereo not given) [Piperidolate hydrochloride] | 0.976 (inactive)
CCCCOc1ccc(CC(=O)NO)cc1 [Bufexamac] | 0.967 (inactive)
NC[C@@H]1O[C@H](O[C@H]2[C@@H](O)[C@H](O[C@@H]3[C@@H](O)[C@H](N)C[C@H](N)[C@H]3O[C@H]3O[C@H](CN)[C@@H](O)[C@H](O)[C@H]3N)O[C@@H]2CO)[C@H](N)[C@@H](O)[C@@H]1O [Neomycin sulfate] | 1.03 (inactive)
COc1cc(C(=O)OCCCN2CCCN(CCCOC(=O)c3cc(OC)c(OC)c(OC)c3)CC2)cc(OC)c1OC [Dilazep dihydrochloride] | 0.978 (inactive)
NC1CCN(c2c(F)cc3c(=O)c(C(=O)O)cn(C4CC4)c3c2Cl)C1 (stereo not given) [Clinafloxacin] | 0.00725 (active)
CC(=O)O[C@H]1C[C@@]2(C)[C@@H](C[C@@H](O)[C@H]3[C@@]4(C)CC[C@@H](O)[C@@H](C)[C@@H]4CC[C@@]32C)/C1=C(\CCC=C(C)C)C(=O)O [Fusidic acid sodium salt] | 0.0407 (active)
c1cnc(N2CCN(Cc3ccc4c(c3)OCO4)CC2)nc1 [Piribedil] | 1 (inactive)
O=C(CCCCC(=O)Nc1c(I)cc(I)c(C(=O)O)c1I)Nc1c(I)cc(I)c(C(=O)O)c1I [Iodipamide] | 1.01 (inactive)
COc1ccc2c(c1)C(=O)N(CCc1ccc(S(=O)(=O)NC(=O)NC3CCCCC3)cc1)C(=O)C2(C)C [Gliquidone] | 1 (inactive)
CC1(C)S[C@@H]2[C@H](NC(=O)[C@H](C(=O)O)c3ccsc3)C(=O)N2[C@H]1C(=O)O [Ticarcillin sodium] | 0.0028 (active)
CCOC(=O)/C=C(C)/C=C/C=C(C)/C=C/c1c(C)cc(OC)c(C)c1C [Etretinate] | 0.991 (inactive)
O=C(O)COCCN1CCN(C(c2ccccc2)c2ccc(Cl)cc2)CC1 (stereo not given) [Cetirizine dihydrochloride] | 0.994 (inactive)
CCN(CC)C(C)CN1c2ccccc2Sc2ccccc21 (stereo not given) [Ethopropazine hydrochloride] | 0.951 (inactive)

Reference: the supplement of paper PMC12350171
